Rows were chosen to be rich in hits. Some 19% of all compounds tested hit in one or more screens of this group.
TDP1 cell CPT = DT40-hTDP1 cell growth loss with CPT. chicken DT40 Tdp1-/-;hTDP1 cells + 20 nM CPT, ATP luminescence, 48 h. Potency, µM (highest dose often 46.2 µM), without a hit: at the top dose activity change, negative = growth inhibition, usual class: inhibitors. hit rate 12% among 420,000; note: potency is the fitted concentration of half-maximal effect; nearly all actives have a fitted effect of over 55% in size
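Chicken DT40 Tdp1-/- cells stably complemented with human TDP1 were seeded at 400 cells/well in medium containing 20 nM camptothecin, exposed to pin-transferred compounds, and grown at 37 °C for at least 48 hr. Viability was read as ATP luminescence.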
IL1B secr inh = inflammasome signaling inhibition, IL-1 beta readout; THP-1 LPS/ATP IL-1B secretion, AlphaLISA, 16 h; active compounds read low; activity change, % at 57.5 µM; hit rate 4.7% among 360,000; AID 743279; in the data active = activity change below about -50%; inconclusive = mostly about -30% to -49%
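Secreted IL-1B measured by AlphaLISA bead assay after 16 h compound exposure of THP-1 cells; compounds (final up to 57.5 uM) added 1 h before LPS (250 ng/mL) and ATP (1.25 mM) stimulation; lower signal means less secretion.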
uPA surface inh = blocks generation of uPA at the cell surface; cell surface uPA generation assay, qHTS; Potency, µM (doses to about 38.3 µM), for inactives: top-dose activity change, negative = inhibition, actives largely listed as inhibitors; hit rate 0.31% among 330,000; AID 540303; active = well fitted inhibition curve with a large enough effect; inconclusive = small, poorly fitted or top-dose-only effect; inactive = no such curve, though single readings can be large or run the other way; tested in mouse RAW 264.7 cells; note: potency is the fitted concentration of half-maximal effect; nearly all actives have a fitted effect of over 55% in size
DT40 TDP1 no CPT = qHTS for Inhibitors of human tyrosyl-DNA phosphodiesterase 1 (TDP1): qHTS in cells in absence of CPT; DT40 Tdp1-/- hTDP1 cells, no CPT, ATP luminescence, 48 h; Potency, µM (highest dose often 46.2 µM), inactives show top-dose activity change, negative = growth inhibition, actives largely listed as inhibitors; hit rate 15% among 420,000; note: potency is the fitted concentration of half-maximal effect; nearly all actives have a fitted effect of over 55% in size
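A cellular qHTS used chicken DT40 cells lacking endogenous Tdp1 but carrying stably transfected human TDP1. Compounds were applied without camptothecin, and cell growth kinetics were judged by ATP-dependent luminescence after ≥48 hr.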
HT1080 IDH1KD tx = kills HT-1080 cells with IDH1 knockdown. HT-1080 IDH1 knockdown viability, ATP luminescence, 48 h. Potency, µM (doses to about 46.1 µM), without a hit: at the highest dose activity, negative = toxicity, hits mostly cytotoxic. hit rate 2% among 360,000;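 note: potency is the fitted concentration of half-maximal effect; 0% = DMSO wells and -100% = cell-free medium wells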
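Assay cells: HT-1080 with IDH1 knockdown, 750 per well, RPMI/5% FBS. Exposure: 48 h at 37 °C following 2 h pre-incubation. Read: CellTiter-Glo luminescence; fitted concentration-response, curve class assigned.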
HT1080-NT tox = kills 2HG-producing HT-1080-NT fibrosarcoma cells | HT-1080-NT fibrosarcoma viability, CellTiter-Glo ATP luminescence, 48 h | Potency, µM (top dose mostly 46.1 µM), inactives show at the highest dose activity, negative = less viability, hits mostly cytotoxic | hit rate 1.6% among 360,000 | AID 686970;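 note: NT is the 2HG producing partner of a matched IDH1 knockdown line; potency is the fitted concentration of half-maximal effect; 0% = DMSO-treated cells and -100% = media-only wells without cells; nearly all actives have a fitted effect of over 55% in size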
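A 48-hour cytotoxicity screen used HT-1080-NT cells plated 2 hours before compound delivery. ATP-based CellTiter-Glo luminescence measured viability, normalized to DMSO and no-cell controls.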
Active calls of the source: *; ? = inconclusive; nt = not tested or not shown; [ ] = another dose, or the depositor's remark. Unless noted, calls come from the whole dose curve; as a rule, active = well fitted curve in the direction sought with a large enough effect; inconclusive = small, poorly fitted or top-dose-only effect, or another doubt; inactive = no such curve, though single readings can be large; an effect the other way counts as inactive or inconclusive. Unless noted, % is set by controls: 0 for no effect and ±100 for the full control effect.

SMILES	TDP1 cell CPT	IL1B secr inh	uPA surface inh	DT40 TDP1 no CPT	HT1080 IDH1KD tx	HT1080-NT tox
Cc1ccc(/C=N/Nc2ncc(Cl)cc2Cl)s1	?	-2	-14%	?	7.1µM*	6.3µM*
Cc1ccc(N/N=C(\C#N)C(=N)N2CCCCCC2)cc1	-29%	-10	-11%	-30%	-10%	-22%
O=C(N/N=C\c1ccccc1O)c1ccccc1O	0.53µM*	nt	nt	0.53µM*	nt	nt
CC(C)c1ccc(NC(=O)CSC2=Nc3ccccc3C3=NC(CCC(=O)NCc4cccs4)C(=O)N23)cc1 (centres undefined)	23µM*	nt	nt	26µM*	nt	nt
COc1ccc(-c2nnc(OCc3ccccc3)c3ccccc23)cc1	?	-87*	0%	?	-9%	-20%
COc1ccc(Cl)cc1NC(=O)CSC1=Nc2ccccc2C2=NC(CC(=O)NCc3cccs3)C(=O)N12 (centres undefined)	?	nt	nt	23µM*	nt	nt
COC(=O)N/N=C/c1cc(Br)ccc1O	-1%	-16	-2%	-14%	5%	2%
COc1cc2cc(C(c3nnnn3C3CCCC3)N(C)C3CCCCC3)c(=O)[nH]c2cc1OC (centres undefined)	16µM*	-7	nt	25µM*	?	-15%
O=C(C1CCN(c2nnc(-n3cccc3)s2)CC1)N1CCOCC1	-8%	-20	7%	-8%	-3%	4%
Cc1ccc(-n2c(SCC(=O)Nc3cccc(S(N)(=O)=O)c3)nc3ccccc32)cc1	18µM*	27	-15%	?	?	-3%
O=c1c2c([nH]n1-c1ccccc1)C[C@@H](C1CCCCC1)O[C@H]2c1ccc(F)cc1	2%	14	nt	-22%	?	?
O=C1C=C(c2ccccc2Oc2ccccc2)C[C@@H](c2ccc(F)cc2)C1	?	-25	nt	?	?	?
COc1ccc(N2CCN(C(=O)CNC(=O)c3cccc(Br)c3)CC2)cc1	?	10	0%	15µM*	7%	4%
CCOc1ccccc1CNC(=O)CCCn1ccc2cc(S(=O)(=O)N3CCCC3)ccc21	23µM*	5	-9%	21µM*	-7%	-26%
Cc1ccc(S(=O)(=O)NCC(=O)OCC(=O)NCc2ccco2)cc1	13%	-13	0%	2%	3%	3%
Cc1ccccc1NC(=S)N/N=C/C(C)c1ccccc1 (centres undefined)	10µM*	56	-2%	13µM*	-13%	-1%
Cc1ccc2c(c1)-c1cc(C)ccc1C2=O	15%	-3	-3%	-3%	-6%	18%
COc1cccc(OCC(=O)NC2CC(=O)N(c3cccc(OC)c3)C2)c1 (centres undefined)	-10%	nt	nt	-15%	nt	nt
COCCNC(=O)C1(C)CCCN(Cc2csc(-c3ccc(Cl)cc3)n2)C1 (centres undefined)	12µM*	0	nt	13µM*	-8%	13%
O=C(CSc1ccc(-c2cccc([N+](=O)[O-])c2)nn1)N1CCCC1	5%	-10	0%	-13%	9%	17%
COc1ccccc1N(C)S(=O)(=O)c1ccc(C(=O)N2CCCc3ccccc32)cc1	21µM*	-11	-2%	23µM*	-19%	-9%
Cc1ccccc1N1CCN(C(=O)c2ccccc2NC(=O)/C=C\C(=O)O)CC1	?	-19	0%	?	4%	-2%
Cc1ccccc1-n1c(=O)n(Cc2ccco2)c(=O)c2[nH]cnc21	-15%	-1	-18%	2%	-2%	3%
N=c1c(S(=O)(=O)c2ccccc2)cc2c(=O)n3ccccc3nc2n1C1CCCCC1	26µM*	?	3%	15µM*	?	?
COc1ccc(CN2C(=O)Cc3c2nc(N)c2c(N)nc(N4CCOCC4)c(C#N)c32)cc1	15µM*	-23	-10%	21µM*	8%	-3%
SMILES	TDP1 cell CPT	IL1B secr inh	uPA surface inh	DT40 TDP1 no CPT	HT1080 IDH1KD tx	HT1080-NT tox
CC(=O)c1ccc(N2CCN(S(=O)(=O)c3ccc4ccccc4c3)CC2)cc1	?	?	-3%	?	2%	2%
O=[N+]([O-])c1cc2c(c(CSc3nnnn3-c3ccc(O)cc3)c1)OCOC2	21µM*	-15	-5%	23µM*	-19%	-13%
CCOc1cc(C(=O)OC(C(=O)NC(=O)NC)c2ccccc2)ccc1OCC(=O)N1CCOCC1 (centres undefined)	18µM*	14	3%	18µM*	7%	1%
COCCn1c(SCc2cccc(F)c2)nc2cc(C(=O)OC)ccc2c1=O	21µM*	34	5%	?	11%	6%
CCOc1ccc(C(=O)NCC(=O)NNC(=O)CN(C)S(=O)(=O)c2ccc(Cl)cc2)cc1OCC	0%	-10	2%	12%	-1%	-1%
COc1cc2c(cc1OC)CN(C1CCC(C)CC1)CC2 (centres undefined)	-3%	11	8%	14%	12%	?
COc1cc(/C=C/C(=O)OCC(=O)N2CCCCCC2)cc(OC)c1OC	-13%	10	nt	?	-4%	-7%
CC(=N)C1=C(O)CC(c2ccccc2)CC1=O (centres undefined)	-6%	-4	2%	-6%	3%	7%
COc1ccc(C(CCNC(C)c2ccccc2)C(C)C)cc1 (centres undefined)	?	nt	2%	16µM*	?	?
COc1cc2ccccc2cc1C(=O)Nc1ccc(N2CCN(C(=O)C(C)C)CC2)cc1	16µM*	2	3%	10µM*	0%	18%
COC(=O)c1c(NC(=O)c2cccc(S(=O)(=O)N3CCN(C)CC3)c2)sc(C)c1C	15µM*	-77*	-12%	15µM*	-26%	-13%
O=C1NC2(CCCCCC2)C(=O)N1Cc1ccccc1Cl	-3%	16	6%	-14%	-6%	-2%
COc1cc(CCC(=O)OCC(=O)Nc2ccc(C)cc2Cl)cc(OC)c1OC	18%	-4	2%	11%	2%	9%
